# M1 PAM parental: M1 PAM counterscreen hit in parental CHO-K1 cells | ATP EC20, Fluo-8 calcium fluorescence; 0% at ATP EC20, 100% at ATP max | activation, % at 3 µM | 360,000 tested, 0.02% active;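 active means activation above the run cutoff, the mean activation of all test compounds plus 3 SD, cut at about 40% in these data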;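 further: peak over basal fluorescence ratio in a 140 s read after ATP addition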
# M1 ag parental: nonselective activator or artifact in parental CHO-K1 cells. Fluo-8 calcium fluorescence; scaled to maximal ATP response, vehicle zero. activation, % at 3 µM. 360,000 tested, 0.48% active. AID 602248; in the data active means activation above about 15%;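 further: untransfected CHO-K1 host cells lacking M1 receptor as counterscreen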
# M1 ag: agonists of human M1 muscarinic receptor; AID 588814; 360,000 tested, 0.33% active; CHO-K1 hM1, Fluo-8 calcium fluorescence, agonist mode; 0% DMSO, 100% acetylcholine EC100; P11229; activation, % at 3 µM;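 active means activation above the run's mean compound activation plus 3 SD, cut at about 16% in these data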;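 further: peak over basal fluorescence ratio within a 140 s kinetic read after compound addition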
# Target sequence (P11229 whole entry, looked up): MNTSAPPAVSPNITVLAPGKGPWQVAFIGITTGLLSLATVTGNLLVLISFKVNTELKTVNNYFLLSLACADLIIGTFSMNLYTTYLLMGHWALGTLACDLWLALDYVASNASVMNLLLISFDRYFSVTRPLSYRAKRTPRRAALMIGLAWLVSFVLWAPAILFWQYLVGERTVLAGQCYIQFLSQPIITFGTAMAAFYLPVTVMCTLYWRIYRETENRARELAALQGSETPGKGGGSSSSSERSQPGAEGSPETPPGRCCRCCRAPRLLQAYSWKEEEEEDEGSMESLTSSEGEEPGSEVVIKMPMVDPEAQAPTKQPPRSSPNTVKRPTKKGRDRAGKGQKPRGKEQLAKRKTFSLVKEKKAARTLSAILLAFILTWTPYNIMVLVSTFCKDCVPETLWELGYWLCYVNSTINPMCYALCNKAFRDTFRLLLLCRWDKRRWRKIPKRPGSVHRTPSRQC
# CHRM1 PAM: potentiates human M1 receptor response to acetylcholine; 360,000 tested, 0.088% active; AID 588819; CHO-K1 hM1, Fluo-8 calcium fluorescence, ACh EC20; 0% = ACh EC20, 100% = maximal ACh; activation, % at 3 µM; P11229; in the data active means activation above about 19%, passing the limit was not always enough
# CHRM1 antagonist: human CHRM1 antagonism. P11229. CHO-K1 hM1, Fluo-8 calcium fluorescence, ACh EC80 antagonist. inhibition, % at 3 µM. 360,000 tested, 1.3% active. AID 588852;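 active means percent inhibition above its own plate's cutoff, namely the mean of that plate's compound wells plus 3 SD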;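 further: peak over basal fluorescence ratio during 140 s after agonist addition; 0% = ACh EC80 plus DMSO and 100% = DMSO alone without agonist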
# CHO-K1 Ca antag: counter-screen for M1 antagonists: effect in parental CHO-K1 cells. ATP-induced calcium, Fluo-8 fluorescence. inhibition, % at 3 µM. 360,000 tested, 0.6% active. AID 602250;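 active means inhibition above a per-plate cutoff, the plate's mean sample inhibition plus 3 SD, cut at about 24% in these data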;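 further: 0% = DMSO plus EC80 ATP and 100% = DMSO alone without ATP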
# * marks the source's active call; other numbers are inactive results; ! = not active in a repeat. Hits are enriched below; roughly 2.3% of the tested compounds scored in any of these assays.
SMILES,M1 PAM parental,M1 ag parental,M1 ag,CHRM1 PAM,CHRM1 antagonist,CHO-K1 Ca antag
CCN(CC)S(=O)(=O)c1ccc(N2CCN(c3ccccc3OC)CC2)c(N)c1,-21,12,1,-18,34*,17
CCCCNC(=S)NC(=O)c1ccc([N+](=O)[O-])cc1,5,0,-5,0,-4,-9
CCCN(C)C[C@H]1OCc2cnnn2CCCC(=O)N([C@H](C)CO)C[C@@H]1C,22,2,-2,6,-26,-17
CCOC(=O)C1CCCN(C(=S)Nc2ccc(C)cc2C)C1 (stereo unspecified),1,0,85*,-28,83*,1
COC(=O)c1ccc(CN2CCCC(C(=O)Nc3ccc(-c4ccn[nH]4)cc3)C2)cc1 (stereo unspecified),0,7,36*,-8,12,-17
Cc1cc(C)nc(/N=C(\N)Nc2ccc(-c3ccccc3)cc2)n1,-16,27*,5,-16,12,10
COc1ccc(C(=O)NC2CCCc3c2cnn3-c2cc(F)cc(F)c2)c(OC)c1OC (stereo unspecified),9,2,-3,7,-8,-14
CCOc1cc(C(C(=O)NCC2CCCO2)N(C(=O)Cn2nnc3ccccc32)c2ccccc2OC)ccc1O (stereo unspecified),6,0,-2,1,2,-6
CC1CCN(CCCOc2ccc(OCc3ccccc3)cc2)CC1,10,2,1,-25,43*,-2
CCOC(=O)Nc1ccc2c(c1)N(C(=O)CN1CCN(C)CC1)c1ccccc1S2,17,2,-7,-21,75*,-6
COC(=O)c1ccc(COC(=O)c2ccc(CS(=O)(=O)c3ccc(C)cc3)cc2)cc1,-2,0,-3,-10,22*,12
Cc1ccc2[nH]c3c(c2c1)CCN1C(=O)OC(C)(C)C31C (stereo unspecified),0,1,-3,2,-1,0
O=C(NCc1ccco1)Nc1ccc([N+](=O)[O-])cc1,13,6,-1,-8,8,-19
CC(=O)Oc1ccc(-c2ccc(C(=O)NCCc3ccc(S(N)(=O)=O)cc3)cc2)cc1,10,5,-2,-7,8,-13
Cc1sc2ncnc(NCc3ccccc3)c2c1C,7,7,-1,-2,22,12
CC(=O)Nc1ccc(N/C(N)=N/c2nc(C)cc(C)n2)cc1,-8,0,-13,2,-3,13
Cc1nn(-c2ccccc2)cc1/C=N/NC(N)=S,11,0,5,31*,-7,0
CN1CCN(C(c2cccc(Cl)c2)c2ccccc2Cl)CC1 (stereo unspecified),20,2,-10,-25,88*,-5
CO/N=C/c1ccc(Sc2ccccc2N)c([N+](=O)[O-])c1,7,0,-5,-4,-9,-2
CC(C)N1CCN(Cc2ccc(OC3CCCC3)cc2)CC1CCO (stereo unspecified),18,2,-8,-16,16,-9
Cc1cc(SCC(=O)OC(C)C(=O)N(C)c2ccccc2)nc2ccccc12 (stereo unspecified),17,0,1,10,-1,-3
CN(c1ccccc1)S(=O)(=O)c1ccc(C(=O)NCC(c2ccco2)N2CCCCC2)cc1 (stereo unspecified),14,4,-6,-19,36*,-18
CCN(CC)CCOC(=O)c1ccc(NC(=O)CCCN2C(=O)/C(=C\c3cccs3)SC2=S)cc1,6,1,-5,-21,43*,2
CCOc1ccc2[nH]c(=O)c(C(c3nnnn3C3CCCCC3)N3CCN(C)CC3)cc2c1 (stereo unspecified),-5,0,-5,-3,15,6
CC(=O)NC(c1ccccc1)c1nc(-c2cccc(CO)c2)cs1 (stereo unspecified),2,0,-2,-2,2,3
SMILES,M1 PAM parental,M1 ag parental,M1 ag,CHRM1 PAM,CHRM1 antagonist,CHO-K1 Ca antag
COC(=O)Cc1ccc(OC2(C)CCN(Cc3ccccc3)C2)cc1 (stereo unspecified),16,1,-6,-26,53*,-10
CCCCCCCCCC[N+](C)(C)CC/C=C1/c2ccccc2Sc2ccc(Cl)cc21,0,0,-8,-33,83*,-16
C[C@H](NC(=O)c1ccco1)C(=O)NCc1cccs1,2,0,-2,1,7,2
C=C(C)[C@@H]1CC=C(CN2CCN(Cc3ccccc3)CC2)CC1,-12,0,-11,-31,38*,1
CCN=C(NCC)SC1CC(=O)N(c2ccc(OCC)cc2)C1=O (stereo unspecified),-1,6,0,-20,30*,11
CC(=O)NCCn1c(C)cc2ccccc21,16,0,-1,6,-14,-2
O=C(O)c1nnn(-c2cccc(C(F)(F)F)c2)c1-c1ccccc1,22,1,-3,3,-8,-12
Cc1ccc(NC(=O)C(C)N2CCc3ccccc3C2)cc1 (stereo unspecified),5,0,-9,-4,6,-9
Cc1noc(C)c1-c1nc(CSc2ccccc2)no1,-17,1,-6,-7,16,10
CCOC(=O)c1sc(NC(=O)CSc2n[nH]c(-c3ccccc3)n2)c(C#N)c1C,1,10,5,-15,19,27*
CCC12CSc3nc(Cl)ccc3N1C(=O)C(=O)N2C (stereo unspecified),-20,0,-4,4,-2,7
O=C(COc1ccc2ccc(=O)oc2c1)Nc1cccc(S(=O)(=O)N2CCCCC2)c1,-14,17*,-1,-13,26,9
Cc1cccc(NC(=O)CCS(=O)(=O)c2ccc3nc(C)sc3c2)c1,32,0,-3,10,-14,-13
O=C(O)c1cn(Cc2ccccc2)c2ccc(Cl)cc2c1=O,20,1,47*,9,-8,-13
COc1ccc(N2CCN(c3c(S(=O)(=O)c4ccccc4)cnc4ccc(OC)cc34)CC2)cc1,5,1,-5,-15,14,1

# From PubChem BioAssay
